In all, about 25,000 sequences were measured (“ln(normalized median fluorescence intensity)”: median about 9.7, highest 2% from about 11 on). The list comes from a sample in which the highest values are over-represented; it also holds similar and randomly drawn sequences.
What follows are sequences tested on PfAP2-HC AP2 domain (GST-tagged) (assay: gcPBM binding intensity (ln(normalized median fluorescence intensity)); higher = stronger DNA binding).
In short: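 Binding intensity is defined as the maximum Masliner-normalised natural-log median intensity across replicate spots for either probe orientation. It was measured on an Agilent 4 × 180k array of primer-extended double-stranded 36-bp intergenic genomic probes and negative controls, to which GST-tagged P. falciparum DNA-binding domains made in E. coli were applied for 1 h in 1× PBS with 1% milk, 0.2 mg/ml BSA, 0.5% salmon testes DNA and 0.03% Triton X-100. Detection was by Alexa488 anti-GST antibody and scanning at 488 nm.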

| Sequence | gcPBM binding intensity (ln) |
| --- | --- |
| TTTATTAATAGACACACACACACACGCAAAATAAAA [CACACA_site6255] | 11.2 |
| TATATACACGCACATACACACAAATAAAAAAACACC [CACACA_site7578] | 10.2 |
| GACATAGTCATATACTGTACTTTATATTATTGTGTA [XGTACX_site6636] | 9.66 |
| ATATAAGAAATAAAGAAAAATGTGTTTTTTTTTTTT [XGTACX_negctrl_site396] | 9.6 |
| GAATAATATGGACATACACACATATACATACAGATA [CACACA_site5200] | 10.5 |
| TACAATCTAAAATACACACACACAAACATATATTTA [CACACA_site3702] | 10.7 |
| ATTATTTTGTTTATTACATGCAGGTGTATATTACAG [TGCATGCA_site723] | 9.59 |
| AAATAAAATACATATAAACACACATATAAACCAACA [CACACA_site8789] | 10.2 |
| TTAAAAAAAAAACACACACACATACCCATATATATA [CACACA_site5768] | 10.4 |
| TGGTATATACGACACACACACATATGTATAAATATA [CACACA_site6561] | 10.9 |
| TAAACACCCATATAAACACACATACATACATACATA [CACACA_site5383] | 10.4 |
| ATACATCAAGGACACACACACACACCCACACCCACA [CACACA_site8013] | 11.1 |
| AGAGTATATAAAGTAACACACAATAAAATAAAATAA [CACACA_site2328] | 10.3 |
| GTTATAGAAGCATTCACACACACACCGACATACACA [CACACA_site4914] | 10.3 |
| AAAAATTTCATATTCACACACAAAAAAAAAAAATAT [CACACA_site1592] | 9.96 |
| ATTAAATGATCAAGGTGTACATTAACAAGAACTATA [XGTACX_site7022] | 9.72 |
| TCTTTATTATTCGCCACACACATATATATATATATA [CACACA_site3077] | 10.1 |
| TATAAAAATAGGATTTGTACATATAAAAAAGGAAAA [XGTACX_site8678] | 9.73 |
| AAAATTTATGGAAGGTGTACTGTTAATTATGTATAT [XGTACX_site6446] | 9.74 |
| CACCCACCCAGACACACACACACAAAAAAAAAAAGA [CACACA_site499] | 11.2 |
| TTTAATCAAATTAAAAGTACAGAATTGTTCATGTAG [XGTACX_site1229] | 9.53 |
| AATAAAAAAATAAAATGTACATACAAATAAATAAAT [XGTACX_site5153] | 9.9 |

| Sequence | gcPBM binding intensity (ln) |
| --- | --- |
| TATATATATATTTATACACACACATATATTTATATA [CACACA_site8054] | 10.1 |
| AAGGATATAACATACACACACACACGGATATAAATA [CACACA_site7867] | 11 |
| TATACGCATATATAAACACACAAAAAAAAAAAAAAA [CACACA_site2026] | 9.43 |
| GTAGACTGAAACCACACACACATATATAAATATATT [CACACA_site6433] | 10.4 |
| AGTATACACAGACACACACACACATATATATATATA [CACACA_site8510] | 10.9 |
| TACAAAAGCTATAACATTCACCACATTATAAAAATA [CACACA_negctrl_site1112] | 9.78 |
| TATATATGTATCAAGTGTACAGTTTTAAAAAAAAAA [XGTACX_site6011] | 9.67 |
| TTTTAAATTTAATTTACACACTTTTCATAGCATTGA [CACACA_site3794] | 9.61 |
| TAATTTTTTAGACACACACACATATAAATATAAATA [CACACA_site6195] | 10.8 |
| TACACGTTCTACATTTGTACTTAATTTATACATAAG [XGTACX_site1579] | 9.79 |
| AAAAAACACGCGCACACACACACACGCGCCCACATA [CACACA_site7106] | 11.1 |
| AAAAAATACAGACACACACACACACGCATATAAATA [CACACA_site7644] | 10.8 |
| ATTAGGATATATTAAAGTACTAATATAATACATTTT [XGTACX_site7386] | 9.55 |
| TATCATTGTTCATGCTTGCACTTTTGTTACTGTTCC [GTGCAC_site9425] | 9.87 |
| AAAATACACGCATACACACACACACCGACACATATA [CACACA_site4523] | 10.7 |
| AAACCGTGGGAGCACACACACACACGCGCACATATA [CACACA_site6288] | 10.5 |
| AGTAACAAAAGAAAAAAATATGCAAACATATATATA [XGTACX_negctrl_site468] | 9.65 |
| AATAGTAAAAGATATACACACACCAAAAAATAGAAT [CACACA_site2289] | 11.6 |
| ATATTAAAGATATATACACACATATTTATAAATATA [CACACA_site7127] | 9.78 |
| GTAATATGTATCCATACACACATACAGTTTATTTGC [CACACA_site6540] | 9.96 |
| AAAACACGCGGACACACACACACACCCACCCATATA [CACACA_site8688] | 11.6 |
| TATACATACACATACACACATACACCCATACACATA [CACACA_site1746] | 10.6 |

From the supplement of paper PMC11417369
